# Measured values from the supplement of paper PMC8728848.
# The full list was thinned out, with the strongest signals kept by preference.
# B1: Blon0732mut (Bifidobacterium longum) (protein)
# chain: MPTSEHKADDATRHLTLIPAPVTLEYTHGTALIGPLVTIEDADQSWETLPIEQLSDELRHRYGVTVLRRRTHGTVISLGLDSRLAHDEYTLDVSESEGIRVRGGGESGLRYGLQTLRQIIGQTSRAIPCLHIQDKPAFAVRAYSLDVTRGRVPTMEFLTWFVDQLALYKYNQFQLYVEHAFAFVELSEAWRGTDPLTAADITYLDEYCARRGIELVPSLATFGHMYMNLRTREHRGLGEFPEDADRPFSFIERMEHHTLNAADPKAHDFASRLIEEYAPLFRSKSFNIGGNETFDLGRGRSAQDAPEAGRDELYAGFVRDLCETLARHGRQPMLWADIALESPRTMDLLPGDITMLNWMYEPQIDESKIQTIATQGRRQFVCPAVRAWSRFFPDYAGAWLNTYHMALAGTKYDAEGMVVTDWGDYGHVNDPRLSVPGLCYGAQNAWNPIEIDAHEMNRRISALVYGDESGRIMDCLARIDSDGVSFPWDLAVQVLELEYGSGTGALNMDVAACMERSSGGKLTLDRTLGCDDARRRMLQWNRERIERRRDCDQVLRDCGDAFAGLDKGGLTAEFLSVMLDGQRLFNELGEELLALADGKDVGSGANRLAADLELWFERYRAQWLSVGRHAELARIAHVVWSLADILRRGAL
# Tests used:
# Test in all cases: glycan array binding signal (z-score within array); higher = stronger binding
# Settings in all cases: glycan notation: IUPAC condensed, linker removed
# [1] = molecular target: Fuc(a1-2)Gal(b1-3)GalNAc(b1-3)Gal
# Method in brief: (§1)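 Arrays were curated from the Consortium for Functional Glycomics database, 3228 in total, and kept only where the protein sequence was available. Binding is expressed as a within-array Z-score. This score was averaged across arrays of the same protein sequence at different concentrations or buffers and across linkers, and negative values can be read as non-binding.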
# [2] = molecular target: Fuc(a1-2)Gal(b1-3)[Fuc(a1-4)]GlcNAc
# Method in brief: as §1
# [3] = molecular target: Fuc(a1-2)Gal(b1-3)[Fuc(a1-4)]GlcNAc(b1-3)[Gal(b1-4)GlcNAc(b1-6)]Gal(b1-4)Glc
# Method in brief: as §1
# [4] = molecular target: Fuc(a1-2)Gal(b1-4)GlcNAc(b1-3)Gal(b1-4)GlcNAc(b1-2)Man(a1-3)[Fuc(a1-2)Gal(b1-4)GlcNAc(b1-3)Gal(b1-4)GlcNAc(b1-2)Man(a1-6)]Man(b1-4)GlcNAc(b1-4)GlcNAc
# Method in brief: as §1
# [5] = molecular target: Fuc(a1-2)Gal(b1-4)[Fuc(a1-3)]GlcNAc(b1-3)Gal(b1-4)[Fuc(a1-3)]GlcNAc
# Method in brief: as §1
# [6] = molecular target: Fuc(a1-2)[Gal(a1-3)]Gal(b1-4)GlcNAc(b1-2)Man(a1-3)[Fuc(a1-2)[Gal(a1-3)]Gal(b1-4)GlcNAc(b1-2)Man(a1-6)]Man(b1-4)GlcNAc(b1-4)GlcNAc
# Method in brief: as §1
# [7] = molecular target: Fuc(a1-2)[Gal(a1-3)]Gal(b1-4)GlcNAc(b1-3)GalNAc
# Method in brief: as §1
# [8] = molecular target: Fuc(a1-2)[GalNAc(a1-3)]Gal(b1-3)GlcNAc(b1-6)GalNAc
# Method in brief: as §1
# [9] = molecular target: Fuc(a1-2)[GalNAc(a1-3)]Gal(b1-4)GlcNAc(b1-2)Man(a1-3)[Fuc(a1-2)[GalNAc(a1-3)]Gal(b1-4)GlcNAc(b1-2)Man(a1-6)]Man(b1-4)GlcNAc(b1-4)GlcNAc
# Method in brief: as §1
# [10] = molecular target: Fuc(a1-2)[GalNAc(a1-3)]Gal(b1-4)GlcNAc(b1-3)Gal(b1-4)GlcNAc(b1-3)Gal(b1-4)GlcNAc
# Method in brief: as §1
# [11] = molecular target: Fuc(a1-2)[GalNAc(b1-3)]Gal
# Method in brief: as §1
# [12] = molecular target: Fuc(a1-3)[GalNAc(b1-4)]GlcNAc
# Method in brief: as §1
# [13] = molecular target: Gal(a1-3)Gal(b1-4)GlcNAc(b1-2)Man
# Method in brief: as §1
# [14] = molecular target: Gal(a1-3)Gal(b1-4)GlcNAc(b1-2)Man(a1-3)[Gal(a1-3)Gal(b1-4)GlcNAc(b1-2)Man(a1-6)]Man(b1-4)GlcNAc(b1-4)GlcNAc
# Method in brief: as §1
# [15] = molecular target: Gal(a1-3)[Gal(a1-4)]Gal(b1-4)GlcNAc
# Method in brief: as §1
# Gal(a1-4)Gal(b1-4)Glc = molecular target: Gal(a1-4)Gal(b1-4)Glc
# Method in brief: as §1
# [16] = molecular target: Gal(b1-3)[Fuc(a1-4)]GlcNAc(b1-2)Man
# Method in brief: as §1
# [17] = molecular target: Gal(b1-3)[Fuc(a1-4)]GlcNAc(b1-3)Gal(b1-3)[Fuc(a1-4)]GlcNAc
# Method in brief: as §1
# [18] = molecular target: Gal(b1-4)GalNAc(a1-3)[Fuc(a1-2)]Gal(b1-4)GlcNAc
# Method in brief: as §1
# Gal(b1-4)GlcNAc(b1-2)Man = molecular target: Gal(b1-4)GlcNAc(b1-2)Man
# Method in brief: as §1
# [19] = molecular target: Gal(b1-4)GlcNAc(b1-6)GalNAc
# Method in brief: as §1
# Gal(b1-6)Gal = molecular target: Gal(b1-6)Gal
# Method in brief: as §1
# Gal3S(b1-3)GalNAc = molecular target: Gal3S(b1-3)GalNAc
# Method in brief: as §1
# Gal3S(b1-4)GlcNAc = molecular target: Gal3S(b1-4)GlcNAc
# Method in brief: as §1
# [20] = molecular target: Gal3S(b1-4)[Fuc(a1-3)]Glc6S
# Method in brief: as §1
# [21] = molecular target: Gal3S(b1-4)[Fuc(a1-3)]GlcNAc
# Method in brief: as §1
# Gal4S6S(b1-4)GlcNAc = molecular target: Gal4S6S(b1-4)GlcNAc
# Method in brief: as §1
# [22] = molecular target: GalNAc(b1-4)GlcNAc(b1-2)Man
# Method in brief: as §1
# GalNAc(b1-4)GlcNAc6S = molecular target: GalNAc(b1-4)GlcNAc6S
# Method in brief: as §1
# [23] = molecular target: GlcNAc(b1-2)Man(a1-3)[GlcNAc(b1-4)][GlcNAc(b1-2)Man(a1-6)]Man(b1-4)GlcNAc(b1-4)[Fuc(a1-6)]GlcNAc
# Method in brief: as §1
# GlcNAc(b1-3)Fuc = molecular target: GlcNAc(b1-3)Fuc
# Method in brief: as §1
# [24] = molecular target: GlcNAc(b1-3)Gal(b1-4)GlcNAc(b1-2)[GlcNAc(b1-3)Gal(b1-4)GlcNAc(b1-6)]Man(a1-6)[GlcNAc(b1-3)Gal(b1-4)GlcNAc(b1-2)Man(a1-3)]Man(b1-4)GlcNAc(b1-4)GlcNAc
# Method in brief: as §1
# [25] = molecular target: GlcNAc(b1-3)[GlcNAc(b1-4)][GlcNAc(b1-6)]GlcNAc
# Method in brief: as §1
# [26] = molecular target: GlcNAc(b1-4)GlcNAc(b1-4)GlcNAc
# Method in brief: as §1
# [27] = molecular target: GlcNAc(b1-6)Gal(b1-4)GlcNAc
# Method in brief: as §1
# [28] = molecular target: Man(a1-3)[Man(a1-6)]Man(b1-4)GlcNAc(b1-4)GlcNAc
# Method in brief: as §1
# [29] = molecular target: Neu5Ac(a2-3)Gal(b1-3)GalNAc(b1-4)[Neu5Ac(a2-8)Neu5Ac(a2-3)]Gal(b1-4)Glc
# Method in brief: as §1
# [30] = molecular target: Neu5Ac(a2-3)Gal(b1-3)GlcNAc
# Method in brief: as §1
# [31] = molecular target: Neu5Ac(a2-3)Gal(b1-3)GlcNAc(b1-4)Gal(b1-4)Glc
# Method in brief: as §1
# [32] = molecular target: Neu5Ac(a2-3)Gal(b1-3)[Fuc(a1-4)]GlcNAc(b1-3)Gal(b1-3)[Fuc(a1-4)]GlcNAc
# Method in brief: as §1
# [33] = molecular target: Neu5Ac(a2-3)Gal(b1-3)[Fuc(a1-4)]GlcNAc(b1-3)Gal(b1-4)[Fuc(a1-3)]GlcNAc
# Method in brief: as §1
# [34] = molecular target: Neu5Ac(a2-3)Gal(b1-4)[Fuc(a1-3)]GlcNAc(b1-3)GalNAc
# Method in brief: as §1
# [35] = molecular target: Neu5Ac(a2-3)Gal(b1-4)[Fuc(a1-3)]GlcNAc(b1-6)[Gal(b1-3)]GalNAc
# Method in brief: as §1
# [36] = molecular target: Neu5Ac(a2-6)Gal(b1-4)GlcNAc(b1-3)Gal(b1-4)[Fuc(a1-3)]GlcNAc(b1-3)Gal(b1-4)[Fuc(a1-3)]GlcNAc
# Method in brief: as §1
# [37] = molecular target: Neu5Ac(a2-6)Gal(b1-4)GlcNAc(b1-6)[Gal(b1-3)]GalNAc
# Method in brief: as §1
# [38] = molecular target: Neu5Gc(a2-3)Gal(b1-3)GlcNAc
# Method in brief: as §1
# Neu5Gc(a2-3)Gal(b1-4)Glc = molecular target: Neu5Gc(a2-3)Gal(b1-4)Glc
# Method in brief: as §1
binder,measurement,setting,value
B1,glycan array binding signal (z-score),[1],-1.26
same,glycan array binding signal (z-score),[2],0.087
same,glycan array binding signal (z-score),[3],-0.87
same,glycan array binding signal (z-score),[4],-0.325
same,glycan array binding signal (z-score),[5],0.489
same,glycan array binding signal (z-score),[6],-0.864
same,glycan array binding signal (z-score),[7],-0.533
same,glycan array binding signal (z-score),[8],-0.809
same,glycan array binding signal (z-score),[9],0.397
same,glycan array binding signal (z-score),[10],0.035
same,glycan array binding signal (z-score),[11],0.44
same,glycan array binding signal (z-score),[12],1.89
same,glycan array binding signal (z-score),[13],-0.505
same,glycan array binding signal (z-score),[14],0.086
same,glycan array binding signal (z-score),[15],5.9
same,glycan array binding signal (z-score),Gal(a1-4)Gal(b1-4)Glc,2.6
same,glycan array binding signal (z-score),[16],-0.411
same,glycan array binding signal (z-score),[17],-0.751
same,glycan array binding signal (z-score),[18],0.345
same,glycan array binding signal (z-score),Gal(b1-4)GlcNAc(b1-2)Man,1.31
same,glycan array binding signal (z-score),[19],0.168
same,glycan array binding signal (z-score),Gal(b1-6)Gal,-0.313
same,glycan array binding signal (z-score),Gal3S(b1-3)GalNAc,1.16
same,glycan array binding signal (z-score),Gal3S(b1-4)GlcNAc,-0.019
same,glycan array binding signal (z-score),[20],4.3
same,glycan array binding signal (z-score),[21],3.42
same,glycan array binding signal (z-score),Gal4S6S(b1-4)GlcNAc,2.26
same,glycan array binding signal (z-score),[22],0.028
same,glycan array binding signal (z-score),GalNAc(b1-4)GlcNAc6S,-0.46
same,glycan array binding signal (z-score),[23],-0.15
same,glycan array binding signal (z-score),GlcNAc(b1-3)Fuc,-1.38
same,glycan array binding signal (z-score),[24],3.03
same,glycan array binding signal (z-score),[25],5.26
same,glycan array binding signal (z-score),[26],-0.223
same,glycan array binding signal (z-score),[27],0.074
same,glycan array binding signal (z-score),[28],-0.261
same,glycan array binding signal (z-score),[29],3.81
same,glycan array binding signal (z-score),[30],-0.428
same,glycan array binding signal (z-score),[31],0.176
same,glycan array binding signal (z-score),[32],-0.898
same,glycan array binding signal (z-score),[33],-0.002
same,glycan array binding signal (z-score),[34],2.5
same,glycan array binding signal (z-score),[35],0.262
same,glycan array binding signal (z-score),[36],2.6
same,glycan array binding signal (z-score),[37],0.982
same,glycan array binding signal (z-score),[38],-0.667
same,glycan array binding signal (z-score),Neu5Gc(a2-3)Gal(b1-4)Glc,2.58
